High-throughput results from PubChem BioAssay.
Shiga inhibitor: A qHTS for Small Molecule Inhibitors of Shiga Toxin. AID 2315, 2010. inhibition, % at 38.7 µM. Vero cells, Shiga toxin protein synthesis inhibition reporter. 290,000 tested, 9.2% active; in the data active = inhibition mostly above about 28%, no sharp cut-off; inactive = mostly below about 43%; also: 0% is about no effect
Cycloheximide cs: Cycloheximide Counterscreen for Small Molecule Inhibitors of Shiga Toxin; 300,000 tested, 12% active; max response, %; AID 2314, 2010; cell reporter, cycloheximide protein synthesis inhibition counterscreen; in the data active = max response mostly above about 13%, no sharp cut-off; inactive = mostly below about 14%; also: read at 38.3 µM for the half of the compounds with a filed dose; 0% is about no effect
Tb PYK inh: qHTS of Trypanosoma Brucei Inhibitors. pyruvate kinase (Trypanosoma brucei), Q57TT1. TbPYK enzyme, Kinase-Glo Plus ATP luminescence, 45 min. Potency, µM (highest dose often 76.8 µM), inactives show top-dose activity, negative = inhibition, usual class: inhibitors. 410,000 tested, 0.12% active; also: potency is read from the fitted curve at half-maximal effect; % is scaled to controls: 0 for no effect and ±100 for the full control effect; nearly all actives have a fitted effect of over 50% in size
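Glycolytic pyruvate kinase of T. brucei was incubated with substrate, test compound and 130 uM ADP for 45 minutes at room temperature. Luminescent Kinase-Glo Plus signal was measured after 10 minutes.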
LmPK inhibitor: qHTS Assay for Inhibitors of Leishmania Mexicana Pyruvate Kinase (LmPK). Q27686. purified LmPK, Kinase-Glo ATP luminescence, 1 h. Potency, µM (titrated, usually from 57.5 µM), for inactives: at the top dose activity change, negative = inhibition, hits mostly inhibitors. 290,000 tested, 0.37% active. AID 1721, 2009; also: potency is read from the fitted curve at half-maximal effect; % is scaled to controls: 0 for no effect and ±100 for the full control effect
Target sequence (Q27686 whole entry, looked up): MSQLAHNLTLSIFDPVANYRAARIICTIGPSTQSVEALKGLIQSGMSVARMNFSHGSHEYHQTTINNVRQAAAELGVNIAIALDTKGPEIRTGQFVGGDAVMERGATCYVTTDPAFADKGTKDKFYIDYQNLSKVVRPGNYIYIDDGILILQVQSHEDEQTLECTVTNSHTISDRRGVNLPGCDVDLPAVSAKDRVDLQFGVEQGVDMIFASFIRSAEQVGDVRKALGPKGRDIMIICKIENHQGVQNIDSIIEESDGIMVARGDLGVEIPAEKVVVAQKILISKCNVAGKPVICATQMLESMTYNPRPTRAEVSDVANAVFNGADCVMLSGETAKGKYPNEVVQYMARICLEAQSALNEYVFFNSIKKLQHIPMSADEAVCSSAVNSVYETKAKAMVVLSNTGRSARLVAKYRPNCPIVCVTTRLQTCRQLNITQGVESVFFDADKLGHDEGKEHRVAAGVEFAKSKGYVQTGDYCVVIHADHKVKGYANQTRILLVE
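Purified LmPK (0.1 nM) converted ADP (0.1 mM) to ATP with PEP (0.5 mM) in imidazole buffer pH 7.2 with KCl and MgCl2, 1 h at room temperature. ATP was read by Kinase-Glo luminescence; data normalized to uninhibited and no-enzyme controls.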
Giardia FBPA inh: qHTS Assay for Inhibitors of Fructose-1,6-bisphosphate Aldolase from Giardia Lamblia. A8B2U2. purified Giardia FBPA. Potency, µM (titrated, usually from 59.6 µM), for inactives: at the highest dose activity, negative = inhibition, hits mostly inhibitors. 290,000 tested, 0.71% active; also: potency is read from the fitted curve at half-maximal effect; % is scaled to controls: 0 for no effect and ±100 for the full control effect; nearly all actives have a fitted effect of over 55% in size
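40 nM FBPA preincubated 10 min at RT with compound (up to 57.5 uM final), then substrate plus GAPDH/TPI/NAD/arsenate coupling and diaphorase/resazurin added. Fluorescence read after 20 min at RT, 525/598 nm.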
RE007 growth inh: qHTS Assay for Inhibitors of the HIV-1 protein Vpr; 360,000 tested, 0.21% active; S. pombe RE007 Vpr strain, BacTiter-Glo ATP luminescence, 24 h; AID 651644, 2012; Potency, µM (doses to about 92.2 µM), for the others: at the highest dose activity change, negative = less growth, hits mostly inhibitors; active = well fitted falling curve with a large enough effect; inconclusive = small, poorly fitted or top-dose-only effect; inactive = no such curve, though single readings can be large or run the other way; also: potency is read from the fitted curve at half-maximal effect; % is scaled to controls: 0 for no effect and ±100 for the full control effect; nearly all actives have a fitted effect of over 50% in size
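Fission yeast strain RE007, carrying one chromosomally integrated HIV-1 vpr copy, was seeded at OD 0.01 in PMG+AL medium with 23 nL pinned compound. After 24 h at 30 °C and 99% humidity, viability was read by BacTiter-Glo luminescence.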
* marks the source's active call; other numbers are inactive results; ? = inconclusive; . = no result given; [ ] = another dose, or the depositor's remark. This excerpt belongs to a sample that is enriched for hits. Unless noted, calls follow the shape of the dose curve; as a rule, active = well fitted curve in the direction sought with a large enough effect; inconclusive = small, poorly fitted or top-dose-only effect, or another doubt; inactive = no such curve, though single readings can be large; an effect the other way counts as inactive or inconclusive.

SMILES | Shiga inhibitor | Cycloheximide cs | Tb PYK inh | LmPK inhibitor | Giardia FBPA inh | RE007 growth inh
CCOc1ccc(OCC)c(NC(=O)c2nnn(CC(=O)Nc3cc(Cl)ccc3OC)c2N)c1 | . | . | 5% | . | . | .
O=C(NCC1COc2ccccc2O1)c1cc2ccccc2o1 (configuration not stated) | 65* | 31* | -4% | 2% | -3% | 14%
CC(C)CC(=O)NC(=S)Nc1cccc(NC(=O)c2ccccc2Cl)c1 | 2 | 0 | 0% | -4% | 1% | 32%
COc1ccc(-c2nc(CN3CCCCC3c3nccn3C)c(C)o2)c(C)c1C (configuration not stated) | 1 | -3 | 4% | 6% | 0% | -4%
O=C(Nc1ccc([N+](=O)[O-])cc1)C(=O)Nc1cccc(C(=O)O)c1 | -14 | -6 | ? | 25µM* | 0% | ?
COc1ccc(S(=O)(=O)/N=C2/NC(=O)/C(=C/c3ccco3)S2)cc1 | 9 | -3 | -3% | 10% | 10% | -8%
C/C(CC(=O)Nc1ccc(Cl)cc1C(F)(F)F)=N\NC(=O)c1ccccn1 | 76* | 41* | -1% | 2% | 15% | 11%
C/C(N)=C(/C#N)C(=O)COC(=O)c1ccccc1Cc1ccccc1 | 22 | 18* | -1% | 0% | -11% | 12%
CSCCC(C(=O)Nc1c(C)cccc1C)n1c(COc2ccc(C)cc2)nc2ccccc21 (configuration not stated) | . | . | . | . | . | 5%
CCc1ccnc(NC(=O)NS(=O)(=O)c2ccc(C)cc2)c1 | 23 | 16* | 1% | -2% | 1% | -7%
C(=C\c1ccccc1)/CN1CCN(C(c2ccccc2)c2nnnn2C2CCCCC2)CC1 (configuration not stated) | . | . | -2% | . | . | -9%
Nn1c(Cc2ccc(F)cc2)n[nH]c1=S | -15 | -1 | -21% | 9% | ? | 11%
C=CCN1C(=O)C2(NNc3ccccc3O2)c2ccccc21 (configuration not stated) | -20 | 6 | -14% | 1% | -22% | -22%
O=C(Nc1ccc2c(c1)CCC2)C1CCCN(c2ncccn2)C1 (configuration not stated) | 43* | 38* | 2% | 6% | 2%[12.9 µM] | 6%
O=C(CN(C(=O)CCC(=O)Nc1ccccn1)c1ccccc1F)NCc1ccc2c(c1)OCO2 | 2 | -3 | -6% | 13% | 0% | -23%
CCN1CC(O)=C(c2nc3ccccc3s2)C1=N | 27 | 24* | -6% | -3% | -4% | -19%
CC[C@H](C)/C=C(C)/C=C/C1=CC2=C(Cl)C(=O)[C@@](C)(OC(C)=O)C(=O)C2=CO1 | . | . | -13% | . | . | ?
CCc1cc2c(=O)n3c(nc2s1)-c1[nH]c2ccc(OC)cc2c1CC3 | 21 | 15* | -10% | 1% | 1% | -11%
CCOC(=O)N1CCN(C(=O)COc2ccc3c(c2)C(=O)CC(C)(C)O3)CC1 | -6 | -3 | 2% | 0% | 2% | -1%
Cc1cc(C)n(-c2ccc(C(=O)NC3=NCCS3)cc2)n1 | 92* | 41* | -1% | 2% | 2% | 7%
CCOC(=O)c1ccc(N/C=C/C(=O)c2ccccc2)cc1 | 54* | 43* | -15% | 2% | ? | 0%
Cc1ccc(O)c(N=Nc2ccc(S(=O)(=O)N3CCCC3)cc2)c1 | 42* | 27* | -13% | 1% | -1% | -11%
O=C(COc1ccc(Cl)cc1Cl)NC(=O)N1CCOCC1 | 93* | 35* | 2% | -4% | 0% | -2%
c1ccc(-c2cnc(CSc3nnc4ccccn34)o2)cc1 | 53* | 40* | -21% | -11% | ? | -10%
CCNC(=O)c1sc2cc(C)ccc2c1Cl | 39* | 25* | 2% | 0% | -4% | -2%
CCOC(=O)c1nc2c(ccc3ccccc32)cc1C | 42* | 17* | 3% | -4% | -2% | -17%
CCCCNc1c(-c2ccc(SC(C)CC)cc2)nc2ccccn12 (configuration not stated) | . | . | -19% | . | . | ?
